Data from PubChem BioAssay.
Active and inactive are the calls of the source. Unless noted, the rule behind the calls is not given here.

Columns and labels:
[1] = HepG2 liver cancer cell viability effects, profiling panel, resazurin fluorescence, 24 h, PK04 Diversity Set (AID 1172); conditions: higher = more signal
[2] = basal S. cerevisiae growth modulation, no modifier, primary screen, OD600, strain BY4716, 24 h, basal condition (AID 1173); conditions: OD600, 24 h, higher = more signal, called active from +8 up or from −8 down
[3] = MM1S myeloma cell viability, profiling panel, resazurin fluorescence, basal, 24 h, PK04 Diversity Set (AID 1174); conditions: higher = more signal, called active from +8 up or from −8 down;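 note: MM1S multiple myeloma cell line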
[4] = biological target: Dihydroorotate dehydrogenase (quinone), mitochondrial (Plasmodium falciparum (isolate 3D7)) (UniProt Q08210); assay: PfDHODH enzyme inhibitors, primary screen, biochemical, C-terminal His tag, absorbance 600 nm (AID 1175); conditions: DCIP absorbance 600 nm, higher = more signal, called active from +8 up or from −8 down;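 note: recombinant parasite enzyme with a five histidine tag at its C terminus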
Chain of Dihydroorotate dehydrogenase (quinone), mitochondrial (Plasmodium falciparum (isolate 3D7)) (Q08210 whole entry, looked up): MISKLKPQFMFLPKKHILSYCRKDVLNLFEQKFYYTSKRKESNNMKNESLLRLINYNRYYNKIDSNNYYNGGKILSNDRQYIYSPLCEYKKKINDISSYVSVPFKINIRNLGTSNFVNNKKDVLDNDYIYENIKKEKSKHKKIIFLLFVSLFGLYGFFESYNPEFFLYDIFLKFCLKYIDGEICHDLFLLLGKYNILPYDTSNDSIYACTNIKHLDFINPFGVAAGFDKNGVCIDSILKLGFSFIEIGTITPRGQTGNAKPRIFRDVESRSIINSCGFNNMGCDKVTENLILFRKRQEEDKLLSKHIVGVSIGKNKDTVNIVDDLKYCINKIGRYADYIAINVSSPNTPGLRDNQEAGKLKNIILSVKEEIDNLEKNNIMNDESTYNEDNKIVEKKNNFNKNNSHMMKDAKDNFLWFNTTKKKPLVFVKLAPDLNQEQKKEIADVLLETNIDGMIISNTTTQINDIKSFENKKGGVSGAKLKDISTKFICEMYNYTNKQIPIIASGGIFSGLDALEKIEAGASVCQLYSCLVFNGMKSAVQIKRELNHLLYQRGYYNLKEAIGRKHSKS

[5] = P. aeruginosa biofilm formation inhibitors, primary screen, strain PAO1, LB-PBS medium, absorbance 600 nm (AID 1176); conditions: P. aeruginosa PAO1 growth/biofilm, A600, 12 h; higher = more signal
[6] = S. cerevisiae RM11-1a growth modifiers, primary screen, strain RM11-1a, OD600, basal, 24 h (AID 1177); conditions: OD600, 24 h, higher = more signal, called active from +8 up or from −8 down;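 note: cultures grown under basal conditions with no added stressor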
[7] = E. coli acrAB mutant growth effects, primary screen, E. coli filamentation inducers, strain DRC39, OD650, 24 h (AID 1178); conditions: higher = more signal, called active from +8 up or from −8 down;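 note: growth measured as culture turbidity by optical density at 650 nm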
[8] = E. coli acrAB mutant growth effects, primary screen, E. coli filamentation inducers, strain DRC39, OD650, 48 h (AID 1179);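 note: screen aims at cell division blockers that make cells filament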; conditions: E. coli DRC39 delta-acrAB growth, higher = more signal, called active from +8 up or from −8 down
[9] = RPMI8226 myeloma cell viability, profiling panel, resazurin fluorescence, basal, 24 h, PK04 Diversity Set (AID 1180); conditions: higher = more signal;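 note: RPMI8826 multiple myeloma cell line at 5000 cells per well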
[10] = biological target: E3 ubiquitin-protein ligase XIAP (Homo sapiens) (UniProt P98170); assay: XIAP binders, primary screen, biophysical, small-molecule microarray, fluorescence 635 nm (AID 1181); conditions: small-molecule microarray binding, higher = more signal;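 note: score merges 667 nm emission and signal to noise over triplicate slides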
Chain of E3 ubiquitin-protein ligase XIAP (Homo sapiens) (P98170 whole entry, looked up): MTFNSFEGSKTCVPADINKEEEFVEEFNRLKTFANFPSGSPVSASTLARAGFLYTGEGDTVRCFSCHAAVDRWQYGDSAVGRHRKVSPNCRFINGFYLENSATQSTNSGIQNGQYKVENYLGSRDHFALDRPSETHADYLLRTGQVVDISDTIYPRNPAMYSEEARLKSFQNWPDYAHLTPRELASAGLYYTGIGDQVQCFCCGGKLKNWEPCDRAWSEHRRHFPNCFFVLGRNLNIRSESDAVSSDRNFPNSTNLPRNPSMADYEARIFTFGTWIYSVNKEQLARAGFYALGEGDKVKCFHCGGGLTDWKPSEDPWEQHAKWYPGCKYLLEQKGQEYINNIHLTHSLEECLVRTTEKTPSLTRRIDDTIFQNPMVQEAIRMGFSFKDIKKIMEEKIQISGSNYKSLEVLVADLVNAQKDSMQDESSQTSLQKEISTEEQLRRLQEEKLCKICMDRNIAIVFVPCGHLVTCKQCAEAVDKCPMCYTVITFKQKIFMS

[11] = system: XIP peptide (Xip251-270) binding; assay: small-molecule binders of XIP peptide, primary screen, biochemical, small-molecule microarray, fluorescence 635/667 nm, 0.1 µg/mL protein (AID 1182); conditions: fluorescent protein binding, 635 nm, higher = more signal, called active from +8 up or from −8 down
[12] = system: XIP peptide (Xip251-270); assay: small-molecule binders of XIP peptide, primary screen, biochemical, small-molecule microarray, fluorescence 635/667 nm, 0.5 µg/mL protein (AID 1183); conditions: small-molecule microarray binding, fluorescence 635 nm; higher = more signal
[13] = Plasmodium falciparum growth inhibition, primary screen, strain 3D7, DAPI fluorescence, 100 nL (AID 1184);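 note: parasites grown inside human red blood cells in medium with human serum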; conditions: P. falciparum 3D7 growth, 3 d, higher = more signal
[14] = biological target: Homeobox protein Hox-A13 (Mus musculus) (UniProt Q62424); assay: inhibitors of HoxA13-DNA binding, primary screen, biochemical, fluorescence polarization, labeled oligonucleotide (AID 1185); conditions: 15 min, higher = more signal, called active from +8 up or from −8 down
Chain of Homeobox protein Hox-A13 (Mus musculus) (Q62424 whole entry, looked up): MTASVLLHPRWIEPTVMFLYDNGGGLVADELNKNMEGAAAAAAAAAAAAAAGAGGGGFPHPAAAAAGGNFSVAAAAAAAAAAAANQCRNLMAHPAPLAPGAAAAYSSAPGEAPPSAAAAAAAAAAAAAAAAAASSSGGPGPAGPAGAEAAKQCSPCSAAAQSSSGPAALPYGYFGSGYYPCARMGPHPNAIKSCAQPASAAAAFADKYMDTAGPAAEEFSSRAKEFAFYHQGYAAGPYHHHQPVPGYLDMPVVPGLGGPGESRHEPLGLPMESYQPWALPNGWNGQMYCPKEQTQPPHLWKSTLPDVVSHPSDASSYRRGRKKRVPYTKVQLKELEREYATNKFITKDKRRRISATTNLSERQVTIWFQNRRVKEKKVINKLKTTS

[15] = inhibitors of hydroxyurea-induced Chk1 phosphorylation, primary screen, imaging, HeLa, phospho-Chk1 antibody, percent positive cells (AID 1186); conditions: hydroxyurea-induced phospho-Chk1 immunofluorescence imaging, higher = more signal
[16] = inhibitors of hydroxyurea-induced Chk1 phosphorylation, primary screen, imaging, HeLa, phospho-Chk1 nuclear intensity (AID 1187); conditions: hydroxyurea-induced phospho-Chk1 immunofluorescence imaging, higher = more signal

| Structure (SMILES) | z-score [1] | z-score [2] | z-score [3] | composite z-score [4] | z-score [5] | z-score [6] | z-score [7] | z-score [8] | z-score [9] | composite z-score [10] | composite z-score [11] | composite z-score [12] | z-score [13] | z-score [14] | z-score [15] | z-score [16] |
| --- | --- | --- | --- | --- | --- | --- | --- | --- | --- | --- | --- | --- | --- | --- | --- | --- |
| COCCOC(=O)N1C(=O)[C@@]2(c3cc(C#CC4(O)CCCCCC4)ccc31)[C@H](c1ccc(O)cc1)N1[C@H](c3ccccc3)[C@H](c3ccccc3)OC(=O)[C@H]1[C@@H]2C(=O)Nc1nc2ccccc2s1 | -0.181 | -0.213 (inactive) | 0.0851 (inactive) | 0.811 (inactive) | 0.51 (inactive) | 0.443 (inactive) | -0.239 (inactive) | 0.208 (inactive) | -0.815 | 0.0679 | 1.18 (inactive) | 0.708 | -0.326 | -1.3 (inactive) | 0.227 (inactive) | 0.428 (inactive) |
| CCN(CC)c1ccc(N2CC=CC34O[C@@H]5/C=C\CCCOC(=O)C5[C@H]3C(=O)N(CCO)[C@@H]4C2=O)cc1 (stereo partly specified) | -1.46 | 0.245 (inactive) | -0.0391 (inactive) | 0.174 (inactive) | -0.606 (inactive) | 0.747 (inactive) | -1.16 (inactive) | -1.26 (inactive) | 0.547 | 0.56 | 0.482 (inactive) | 0.643 | -1.52 | -5.79 (inactive) | 0.225 (inactive) | 0.161 (inactive) |
| COc1ccc(C(=O)Nc2ccc(CN3C(=O)[C@@]4(O[C@@H](CCO)[C@H]([Si](C)(C)c5ccc(OC)cc5)[C@H]4C)c4ccccc43)cc2)cc1 | -4.21 | -3.8 (inactive) | -9.13 (active) | -0.851 (inactive) | 2.25 (inactive) | 3.08 (inactive) | 1.53 (inactive) | -0.0036 (inactive) | -5.97 | -0.172 | 0.264 (inactive) | 0.758 | -2.74 | -1.17 (inactive) | -0.0822 (inactive) | -0.0421 (inactive) |
| COc1cc2c(cc1O)C=[N+](Cc1cccc(OC(F)(F)F)c1)CC2 | -0.935 | 0.165 (inactive) | -0.682 (inactive) | -3.35 (inactive) | -0.531 (inactive) | -0.957 (inactive) | 0.0214 (inactive) | 0.569 (inactive) | -1.25 | -0.259 | -0.103 (inactive) | 0.0686 | -1.94 | -3.45 (inactive) | -0.0564 (inactive) | -0.707 (inactive) |
| COc1ccc(C(O)C2C=CC3C(=O)NC(=O)C3N2Nc2ccccn2)cc1 (stereo unspecified) | -0.396 | 0.0843 (inactive) | -0.285 (inactive) | 0.91 (inactive) | 0.366 (inactive) | 0.31 (inactive) | -0.276 (inactive) | -0.401 (inactive) | -0.721 | -0.893 | -1.2 (inactive) | 0.658 | 0.557 | -1.88 (inactive) | 0.723 (inactive) | 0.51 (inactive) |
| CC(C)C[C@@H]1NC(=O)[C@H]2C[C@@H](C(=O)NCCCCCCN(C)C)[C@@H](c3ccc(O)cc3)N2C1=O | -0.447 | -0.476 (inactive) | -0.671 (inactive) | -0.687 (inactive) | -0.214 (inactive) | -0.217 (inactive) | 0.0306 (inactive) | 0.152 (inactive) | -1.26 | 0.125 | 1.2 (inactive) | 0.876 | 1.26 | -1.57 (inactive) | 0.731 (inactive) | 0.387 (inactive) |
